Bioassay records as filed in PubChem.
The entries come from a sample that favours hits as a whole.
ST2 inh: inhibitors of human ST2 (IL1RL1) binding to IL-33, primary screen, biochemical, AlphaLISA; inhibition, % for hits at 17 µM; Interleukin-1 receptor-like 1 (Homo sapiens), Q01638; 2.3% of 78,000 active; AID 1259354, 2018; AlphaLISA ST2-Fc/biotin-IL-33 interaction, 1 h; in the data active means inhibition above about 30%
Target sequence (Q01638 whole entry, looked up): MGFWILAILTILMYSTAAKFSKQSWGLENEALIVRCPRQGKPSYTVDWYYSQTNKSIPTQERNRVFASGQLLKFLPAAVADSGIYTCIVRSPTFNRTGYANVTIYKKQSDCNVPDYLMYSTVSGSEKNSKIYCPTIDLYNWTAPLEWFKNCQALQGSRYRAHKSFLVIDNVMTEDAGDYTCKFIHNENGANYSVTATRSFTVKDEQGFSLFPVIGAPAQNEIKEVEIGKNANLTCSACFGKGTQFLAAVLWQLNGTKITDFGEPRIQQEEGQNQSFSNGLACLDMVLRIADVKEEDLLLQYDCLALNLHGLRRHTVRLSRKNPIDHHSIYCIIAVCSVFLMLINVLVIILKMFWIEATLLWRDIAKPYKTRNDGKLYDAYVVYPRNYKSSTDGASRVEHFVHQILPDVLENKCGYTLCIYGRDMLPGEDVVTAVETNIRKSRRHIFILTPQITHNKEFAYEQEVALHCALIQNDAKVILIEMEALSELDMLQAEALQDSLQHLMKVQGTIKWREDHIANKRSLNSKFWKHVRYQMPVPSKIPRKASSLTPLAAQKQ
Large screens that a line does not name were inactive; ! = a repeat was not active.

O=C(c1cccc(F)c1)N1CCN(c2ccc(Cl)cc2)CC1	none
CCCCNC(=O)c1cc2cc3ccc(OC)cc3nc2o1	none
N#Cc1c(NC(=O)c2ccc(Cl)s2)sc2c1CCCC2	none
Cc1ccc(-n2c(=O)n(Cc3ccccc3)c3c(C(N)=O)nc(-c4ccccc4Cl)nc32)cc1C	none
Fc1cccc2c1NC(c1ccc(Br)cc1)C1CC=CC21 (stereo not drawn)	ST2 inh 42%
COC(=O)C1=C(C)Nc2nc(SCc3ccccc3)[nH]c(=O)c2C1c1cccc(F)c1 (stereo not drawn)	none
COc1cccc2sc(=NC(=O)c3nc4ccccc4s3)n(C)c12	none
O=C(CCS(=O)(=O)c1cccc2nonc12)NCc1ccccc1	none
COc1ccc2nc3oc(C(=O)NCCC(C)C)cc3cc2c1	none
CS(=O)(=O)c1ccc(CN2C[C@H](O)C[C@H]2c2nc(-c3ccc(OC(F)(F)F)cc3)no2)cc1	ST2 inh 32%
CC(C)c1ccc(N2C(=O)C3C4C=CC(C4)C3C2=O)cc1 (stereo not drawn)	none
Cc1ccc(O)c(-c2[nH]ncc2C(=O)c2ccccc2)c1	none
CCOc1cc(/C=C2\C(=O)Nc3ccc(Br)cc32)c(Br)cc1OC	ST2 inh 41.0%
COc1cc(/C=C2\N=C(SC)SC2=O)cc(OC)c1OC	ST2 inh 30%
CN(C)c1ccc(CNc2ccc3c(c2)ncn3C(C)(C)C)cc1	ST2 inh 33%
NS(=O)(=O)c1ccc(N=Cc2ccccc2F)cc1	none
CC(=O)Oc1ccc2c(=O)c(Oc3ccccc3)coc2c1C	none
COc1ccc(N2CCCS2(=O)=O)cc1NC(=O)Cc1ccc(OC)c(OC)c1	none
CSCC(=O)Nc1nc2c(s1)C[C@]1(C)CC[C@@H]3[C@H](OC(=O)[C@H]3C)[C@H]1[C@@H]2C	none
COc1cc(OC)c(C=C2C(=O)OC3(CCCCC3)OC2=O)cc1Br	none
Cc1cc2nc(SCCOC(=O)CN3C(=O)c4ccccc4C3=O)nc(C)c2cc1C	none
CCCCN(C)C(=O)NC1(C(F)(F)F)Oc2ccc(Cl)cc2O1 (stereo not drawn)	none
OCCC1CN(Cc2cccn2-c2nccs2)CCN1Cc1cccs1 (stereo not drawn)	none
Cc1ccc(OCCn2nnc3ccccc32)c(C)c1	none
N#Cc1ccccc1N=Cc1ccc(Br)c([N+](=O)[O-])c1	ST2 inh 30%
Cc1cc(C)n2cc(CSc3nncn3-c3ccccc3)nc2n1	none
O=c1[nH]c2ccccc2cc1-c1nccn1Cc1ccccc1Cn1cccn1	none
N#Cc1ccccc1N=Cc1cc2c(cc1[N+](=O)[O-])OCO2	none
COc1ccc(/C=C2\SC(N3CCCC3)=NC2=O)cc1	none
COc1ccc(/C=c2\sc3nnc(-c4ccccc4Cl)n3c2=O)cc1	none
COc1ccc(/C=c2/sc3nc(-c4ccc(Cl)cc4)nn3c2=O)c(OC)c1	none
O=c1cc(CN2CCCC(O)(CO)C2)[nH]c2c(F)cccc12 (stereo not drawn)	none
CN1CCc2cc(O)c(O)cc2C(c2ccccc2)C1 (stereo not drawn)	none
Cc1cccc(N=C2NC(=O)c3cccc([N+](=O)[O-])c32)c1	none
CN1CCN(CC(=O)N2CCCc3c2c(=O)oc2ccc(OCc4ccccc4)cc32)CC1	ST2 inh 39.0%
CCOc1ccc(/C=C2\N=C(c3cccc(C)c3)OC2=O)cc1	none
Cc1[nH]c2c(C(=O)N3CCC4(CC3)C(=O)NCCN4C)cccc2c1C	none
Cc1ccc(C2=N/C(=C\c3ccco3)C(=O)O2)cc1[N+](=O)[O-]	none
Cc1cccn2c(=O)c(C=Nc3cccc(Cl)c3)c(NCc3ccco3)nc12	none
COc1ccc(OC)c(S(=O)(=O)N2CCN(c3cc(-c4cccc(C)c4)ncn3)CC2)c1	none
CCN(C(=O)Cc1c(C(=O)O)[nH]c2ccc(Cl)cc12)c1ccccc1	none
CN(C)CCN(C)[C@@H]1[C@H](O)[C@H](CO)O[C@@H]1CNC(=O)C1CCCC1	none
O=C(NCc1cccs1)c1cc(=O)[nH]c2ccc(S(=O)(=O)N3CCCCC3)cc12	none
CN(C)c1ccc(CN2CCN(c3ccc([N+](=O)[O-])cc3)CC2)cc1	ST2 inh 51.0%
CC1(C)CC(NC(=O)c2cc(Cn3ccc4ccccc43)[nH]n2)CCO1 (stereo not drawn)	none
CCN(CC)c1ccc(CNc2ccc3c(c2)ncn3CC)cc1	ST2 inh 52%!
C=CCNC(=O)Nc1nc2c(s1)C[C@]1(C)CC[C@@H]3[C@H](OC(=O)[C@H]3C)[C@H]1[C@@H]2C	ST2 inh 34%
CC(C)c1cc(C(=O)N2CCN3CCN(C)C(=O)C3C2)nc2ncnn12 (stereo not drawn)	none
N#C/C(=C\c1cc2c(cc1Br)OCO2)c1nc2ccccc2[nH]1	none
CC1CC(=O)C2=C(CCC3(O)C2C(=O)c2cccc(O)c2C3O)C1 (stereo not drawn)	ST2 inh 31%
CN(C(=O)c1coc(COc2ccc3c(c2)OCO3)n1)C1CCCc2ccccc21 (stereo not drawn)	none
